# Out of some 220,000 compounds screened, about 2,000 (0.91%) were called active. Inconclusive results (about 2%) are left out. Rule as the data show it: inconclusive = inhibition above about 80% without an active follow-up result; inactive = below that; test concentration not stated here. The list is a sample of the results. Results with a measured potency or affinity are listed apart.
# Experiment: M. tuberculosis H37Rv growth inhibitors, H37Rv strain (AID 1626);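 also: bacteria incubated seven days before Alamar blue readout; 0% = bacteria only wells and 100% = bacteria with antibiotic wells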
# Conditions: hits give high values, concentration not given here
row,SMILES,inhibition
1,Cc1nccc(-c2sc(-c3cccs3)nc2C)n1,2.12% (inactive)
2,COc1ccc(N2C(=O)N(Cc3ccccc3F)c3ccccc3S2(=O)=O)cc1,6.95% (inactive)
3,CCCCNC(=O)c1ccc(SCC(=O)N(CC)CC)c([N+](=O)[O-])c1,0.05% (inactive)
4,Brc1ccc(Oc2ncc(CN3CCN(c4ccccc4)CC3)s2)cc1,2.17% (inactive)
5,O=C(Cn1nc(-c2nn(CC(=O)c3ccccc3)c3[n+]2CCCCC3)[n+]2c1CCCCC2)c1ccccc1,6.97% (inactive)
6,Cc1ccc(-c2cn(-c3ccc(OC(F)F)cc3)c3[n+]2CCCCC3)cc1,-4.29% (inactive)
7,O=C(O)CCCC(=O)NNC(=O)c1cccc(Br)c1,0.6% (inactive)
8,COc1cc(CNCc2ccccc2)cc(Cl)c1OC,4.65% (inactive)
9,CCOc1cc(CNCCc2ccc(S(N)(=O)=O)cc2)cc(Cl)c1OCc1ccccc1,58.8% (inactive)
10,O=C(O)c1ccc(COc2ccccc2/C=C2\NC(=O)N(Cc3ccccc3F)C2=O)cc1,-2.79% (inactive)
11,CN=C(Nc1ccccc1OC)SC1CC(=O)N(c2ccc(C(=O)OC)cc2)C1=O (stereo unspecified),7.4% (inactive)
12,CN=C(Nc1ccccc1)SC1CC(=O)N(c2ccc(C(=O)OC)cc2)C1=O (stereo unspecified),-2.27% (inactive)
13,COc1ccc(N=Cc2c(O)n(Cc3ccccc3)c(=S)[nH]c2=O)c(OC)c1,6.73% (inactive)
14,O=C(CSc1nnc(-c2cccnc2)n1-c1ccccc1)NCc1ccc2c(c1)OCO2,6.03% (inactive)
15,CC(Oc1ccc(Cl)cc1Cl)c1ccn[nH]1 (stereo unspecified),2.27% (inactive)
16,O=C(O)CCC(=O)NN1C(=O)c2ccccc2NC1c1ccco1 (stereo unspecified),-6.39% (inactive)
17,COc1ccc(NC(=O)c2cc3ccc4c5ccccc5[nH]c4c3cc2O)cc1,2.53% (inactive)
18,CC(=O)Nc1ccc2[nH]c3ccccc3c2c1,10.6% (inactive)
19,CC(OC(=O)c1ccccc1O)C(=O)Nc1cccc(Cl)c1 (stereo unspecified),3.01% (inactive)
20,CCOC(=O)Cc1nnc(NC(=O)C(CC)Sc2nc(C)cc(=O)[nH]2)s1 (stereo unspecified),-0.83% (inactive)
21,CCOc1ccc2nc(NC(=O)c3ccoc3C)sc2c1,8.64% (inactive)

row,SMILES,inhibition
1,CCOc1ccc2nc(NC(=O)c3cccnc3)sc2c1,3.09% (inactive)
2,CCC(Sc1nc(C)cc(=O)[nH]1)C(=O)Nc1nnc(C)s1 (stereo unspecified),-7.53% (inactive)
3,CCOc1ccc2nc(NC(=O)C3=NNC(=O)CC3)sc2c1,46.3% (inactive)
4,CCOc1ccc2nc(NC(=O)Nc3ccccc3)sc2c1,1.1% (inactive)
5,c1ccc(CNC2=NCCCCC2)cc1,-3.52% (inactive)
6,COCCN(CC(=O)NC1CCCCC1)C(=O)CSc1nc2ccccc2o1,-4.79% (inactive)
7,CC(C)N1C(=O)c2ccc(C(=O)O)cc2C1=O,2.62% (inactive)
8,CCOC(=O)C1=C(C)NC(=S)N(C=O)C1c1ccccc1 (stereo unspecified),6.03% (inactive)
9,Cc1ccc(SCC(=O)NCc2cccnc2)cc1,-4.12% (inactive)
10,O=c1[nH]c2ccccc2c2nc3ccccn3c12,-1.5% (inactive)
11,O=c1[nH]c2ccccc2c(O)c1O,-3.51% (inactive)
12,Cc1ccc(-c2nc(CS(=O)CC(=O)NCc3ccccc3)c(C)o2)cc1 (stereo unspecified),3.18% (inactive)
13,O=C(Nc1ccc(N2CCOCC2)cc1)C1CC1,-4.12% (inactive)
14,O=C(Nc1ccc(Nc2ccccc2)cc1)C1CC1,-4.99% (inactive)
15,O=C(Nc1ccc(Oc2ccc(NC(=O)C3CCCO3)cc2)cc1)C1CCCO1 (stereo unspecified),-8.27% (inactive)
16,O=C(Nc1ccc(Cc2ccc(NC(=O)C3CC3)cc2)cc1)C1CC1,7.74% (inactive)
17,COc1ccc(NC(=O)C2CCCO2)cc1 (stereo unspecified),-10% (inactive)
18,CS(=O)(=O)N1CCC(C(=O)Nc2ccc(Oc3ccccc3)cc2)CC1,2.66% (inactive)
19,O=C(CCc1n[nH]c(=O)[nH]c1=O)N1CCCCC1,-1.04% (inactive)
20,COc1cc(C(O)P(=O)(OCC(C)C)c2ccc(N(C)C)cc2)cc(OC)c1OC (stereo unspecified),-2.15% (inactive)
21,CCCc1[nH]nc2c1C(c1ccc(OCCN3CCOCC3)c(OC)c1)C(C#N)=C(N)O2 (stereo unspecified),-0.42% (inactive)

row,SMILES,inhibition
1,CCC(CO)Nc1nc(CN2CCCCC2)nc2scc(-c3ccccc3)c12 (stereo unspecified),7.81% (inactive)
2,CN1CCN(c2nc(-c3cccnc3)nc3scc(-c4ccccc4)c23)CC1,-0.01% (inactive)
3,OCC1CCCN(c2nc(CN3CCCCC3)nc3scc(-c4ccccc4)c23)C1 (stereo unspecified),1.65% (inactive)
4,CC1CCCN(c2nc(-c3cccnc3)nc3scc(-c4ccccc4)c23)C1 (stereo unspecified),10.2% (inactive)
5,CCCn1nc(C(=O)Nc2nnc(CC)s2)c2ccccc2c1=O,-9.02% (inactive)
6,CC1CN(C(=O)N(C)C)CCN1C(=O)N(C)C (stereo unspecified),-15.9% (inactive)
7,CC(=O)c1c(-c2ccc(Cl)cc2Cl)noc1C,2.75% (inactive)
8,COc1cc(NC(=O)c2ccc(OC)c([N+](=O)[O-])c2)ccc1NC(=O)c1ccco1,-4.07% (inactive)
9,COc1ccccc1NC(=S)N(Cc1ccco1)Cc1cc2cc(C)c(C)cc2[nH]c1=O,6.98% (inactive)
10,Cc1ccc(S(=O)(=O)Nc2nc3cc(C)c(C)cc3[nH]2)cc1,8.1% (inactive)
11,Cn1c(SCC(=O)N2CCCC2)nc2ccccc21,3.37% (inactive)
12,O=C(NCc1cccc(Cl)c1)c1cnn2c1NC(c1ccco1)CC2C(F)(F)F (stereo unspecified),6.69% (inactive)
13,O=C(NCc1ccco1)c1cc2n(n1)C(C(F)(F)F)CC(c1ccc(F)cc1)N2 (stereo unspecified),42% (inactive)
14,O=C(O)c1cc2n(n1)C(C(F)(F)F)CC(c1ccccc1)N2 (stereo unspecified),-8.1% (inactive)
15,O=C(NCc1ccco1)c1cnn2c1NC(c1ccccc1)CC2C(F)(F)F (stereo unspecified),2.86% (inactive)
16,CCCn1cc(NC(=O)c2cc3n(n2)C(C(F)(F)F)CC(c2ccccc2)N3)cn1 (stereo unspecified),0.85% (inactive)
17,O=C(NCc1ccco1)c1cc2n(n1)C(C(F)(F)F)CC(c1ccc(Br)cc1)N2 (stereo unspecified),74.2% (inactive)
18,Cc1c(CNC(=O)c2cnn3c2NC(c2ccccc2)CC3C(F)(F)F)cnn1C (stereo unspecified),-9.25% (inactive)
19,Cc1nn(C)cc1CNC(=O)c1cnn2c1NC(c1ccc(Br)cc1)CC2C(F)(F)F (stereo unspecified),3.8% (inactive)

# Reference: PubChem BioAssay AID1626 (SRMLSC, 2009)
